Reference: PubChem BioAssay (NCATS)
A number with no mark means an inactive call. Activity calls are given as the source filed them. The rule behind the calls is not given here.

tested on: HIV-1 nucleocapsid protein NCp7 (binding to TG oligonucleotide); assay: HIV Nucleocapsid (AID 346); settings: HIV-1 NC / fluorescein-TGTGTGTG probe, fluorescence polarization;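 note: potency is for inhibitors that block NC binding and lower polarization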
How it was run: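 HIV-1 NC (100 nM) binding to fluorescein-labelled ssDNA TG4xF (10 nM) in Hepes pH 7.5, 250mM NaCl, 1uM ZnCl2, TCEP and 2-mercaptoethanol; compounds pin-transferred, 1 hr room temperature, fluorescence polarization read on CCD imager.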
Potency is the fitted concentration of half-maximal effect.

Row | Compound | Potency
1 | COCCNc1cc(-c2ccccc2C(F)(F)F)ncn1 | > 20 µM
2 | Cn1c(=O)c(-c2cc(F)cc(F)c2)nc2cnc(N3CCNCC3)nc21 | > 20 µM
3 | O=c1c(-c2ccccc2)nc2cnc(Oc3ccccc3)nc2n1Cc1cccs1 | > 20 µM
4 | COCC(=O)N1CCC[C@@]2(CCN(c3ccncc3)C2)C1 | > 20 µM
5 | CC(=O)NCCNc1cc(-c2ccccc2C)ncn1 | > 20 µM
6 | COC(=O)N1CCC[C@@]2(CCN(C(=O)Nc3cccc(C#N)c3)C2)C1 | > 4 µM
7 | COc1ccc(NC(=O)N2CC[C@@]3(CCCN(C(=O)c4ccc(OC)cc4)C3)C2)cc1 | > 20 µM
8 | COc1ccccc1-c1ccc2ncnc(N(C)Cc3ccco3)c2c1 | > 20 µM
9 | CN1CCN(c2ncnc3ccc(-c4cccc(NS(C)(=O)=O)c4)cc23)CC1 | > 20 µM
10 | CS(=O)(=O)N1CCC2(CCN(C(=O)Nc3cccc(C#N)c3)CC2)CC1 | > 20 µM
11 | Cn1cc(-c2nc3cncnc3n(-c3ccccc3)c2=O)c2ccccc21 | 4.43 µM (active)
12 | COc1ccc(-c2nc3cnc(N4CCNCC4)nc3n(Cc3cccc(OC)c3)c2=O)cc1 | > 20 µM
13 | Cc1noc(C)c1C(=O)N1CCC[C@@]2(CCN(C(=O)NC(C)C)C2)C1 | > 20 µM
14 | COCCn1c(=O)c(C)nc2cncnc21 | > 20 µM
15 | COc1cccc(Cn2c(=O)c(-c3cn(C)c4ccccc34)nc3cncnc32)c1 | > 20 µM
16 | COc1ccc(Oc2ncc3ncc(=O)n(Cc4cccc(OC)c4)c3n2)cc1 | > 20 µM
17 | COCCn1c(=O)c(-c2ccc(OC)cc2)nc2cnc(Oc3cccc(Cl)c3)nc21 | > 20 µM
18 | O=c1c(-c2cc(F)cc(F)c2)nc2cncnc2n1C1CC1 | > 20 µM
19 | O=C(Oc1ccccc1)N1CCC2(CC1)CCN(c1ccncc1)CC2 | > 20 µM
20 | CN1CCN(c2cc(-c3ccccc3Cl)ncn2)CC1 | > 20 µM

Row | Compound | Potency
21 | O=C(c1cnccn1)N1CCC2(CC1)CN(c1cccc(-c3ccccc3)c1)C2 | > 20 µM
22 | Cc1noc(C)c1-c1cncnc1NCc1cccnc1 | > 20 µM
23 | COc1ccc(Oc2ncc3nc(-c4ccc(F)cc4)c(=O)n(C4CC4)c3n2)cc1 | > 20 µM
24 | COc1ccc(C(=O)N2CCC3(CCN(Cc4nccs4)CC3)CC2)cc1 | > 20 µM
25 | COc1ccc(-n2c(=O)c(-c3ccc(F)cc3)nc3cnc(N4CCNCC4)nc32)cc1 | > 20 µM
26 | CN(C)c1ncc2ncc(=O)n(C)c2n1 | > 20 µM
27 | COc1ccc(NC(=O)N2CCCC3(CCNCC3)C2)cc1 | > 20 µM
28 | CS(=O)(=O)Nc1cccc(-c2nc(NC3CC3)c3ccccc3n2)c1 | > 20 µM
29 | CN1CCN(c2ncc3nc(-c4cc(F)cc(F)c4)c(=O)n(CCc4ccccc4)c3n2)CC1 | > 20 µM
30 | COc1cccc(Cn2c(=O)c(-c3cc(F)cc(F)c3)nc3cnc(OC)nc32)c1 | > 20 µM
31 | CS(=O)(=O)N1CCC2(CCCN(C(=O)Nc3cccc(C#N)c3)C2)CC1 | > 20 µM
32 | Cc1noc(C)c1-c1nc(N2CCN(C)CC2)c2ccccc2n1 | > 20 µM
33 | Cc1ccccc1-c1cncnc1Nc1ccccc1 | > 20 µM
34 | CCNc1ncc2ncc(=O)n(Cc3cccs3)c2n1 | > 20 µM
35 | O=C(c1cccc(F)c1)N1CCC2(CC1)CN(c1ncccn1)C2 | > 20 µM
36 | Cc1noc(C)c1-c1nccc(N2CCN(C)CC2)n1 | > 20 µM
37 | CN(C)C(=O)c1ccc(-c2nc(NCc3ccccc3)c3ccccc3n2)cc1 | > 20 µM
38 | CS(=O)(=O)Nc1cccc(-c2ccc3ncnc(Nc4ccccc4)c3c2)c1 | > 20 µM
39 | COc1ccccc1-c1nccc(Nc2ccc(F)cc2)n1 | > 20 µM
40 | COc1ccc(-n2c(=O)c(-c3ccc(F)cc3)nc3cnc(OC)nc32)cc1 | > 20 µM
